Z-score and composite z-score data for 14 molecules are collected here from PubChem BioAssay.

A short description of assay [1]: resazurin metabolic signal in HepG2 cells – cell-based, resazurin fluorescence, 24 h, PK04 Diversity Set, profiling panel (AID 1172). Also: test concentration not given here. To be noted: HepG2 viability, higher = more signal. On the technique in general: Resazurin is reduced to fluorescent resorufin, in cell work by metabolically active cells.
The nature of assay [2]: budding yeast growth changes without added modifier – OD600, strain BY4716, 24 h, basal condition, primary screen (AID 1173). To be noted: S. cerevisiae BY4716 growth, OD600, 24 h; higher = more signal, called active from +8 up or from −8 down.
A short description of assay [3]: viability profiling in MM1S myeloma cells – cell-based, resazurin fluorescence, basal, 24 h, PK04 Diversity Set, profiling panel (AID 1174).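 Also: MM1S multiple myeloma cell line; test concentration not given here.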 To be noted: higher = more signal, called active from +8 up or from −8 down.
Assay [4] deals with Dihydroorotate dehydrogenase (quinone), mitochondrial (Plasmodium falciparum (isolate 3D7)) (UniProt Q08210). The experiment in a line: inhibition of P. falciparum DHODH – biochemical, C-terminal His tag, absorbance 600 nm, primary screen (AID 1175).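 Also: recombinant parasite enzyme with a five histidine tag at its C terminus; test concentration not given here.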 To be noted: PfDHODH enzyme, DCIP absorbance 600 nm; higher = more signal, called active from +8 up or from −8 down.
Assay [5] is described as follows: growth modulation of vineyard yeast isolate – strain RM11-1a, OD600, basal, 24 h, primary screen (AID 1177).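 Also: cultures grown under basal conditions with no added stressor; test concentration not given here.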 To be noted: S. cerevisiae RM11-1a growth, OD600, 24 h; higher = more signal, called active from +8 up or from −8 down.
Assay [6] can be described thus: growth of efflux-deficient E. coli DRC39 – strain DRC39, OD650, 24 h, E. coli filamentation inducers, primary screen (AID 1178).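 Also: growth measured as culture turbidity by optical density at 650 nm; test concentration not given here.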 To be noted: E. coli DRC39 acrAB, higher = more signal, called active from +8 up or from −8 down.
Assay [7] in a line: growth of efflux-deficient E. coli DRC39 – strain DRC39, OD650, 48 h, E. coli filamentation inducers, primary screen (AID 1179).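 Also: screen aims at cell division blockers that make cells filament.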 To be noted: E. coli DRC39 delta-acrAB growth, higher = more signal, called active from +8 up or from −8 down.
Assay [8] is described as follows: viability profiling in RPMI8226 myeloma cells – cell-based, resazurin fluorescence, basal, 24 h, PK04 Diversity Set, profiling panel (AID 1180).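 Also: RPMI8826 multiple myeloma cell line at 5000 cells per well; test concentration not given here.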 To be noted: higher = more signal.
Assay [9] addresses E3 ubiquitin-protein ligase XIAP (Homo sapiens) (UniProt P98170). The experiment in a line: small molecules binding XIAP protein – biophysical, small-molecule microarray, fluorescence 635 nm, primary screen (AID 1181).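 Also: score merges 667 nm emission and signal to noise over triplicate slides.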 To be noted: higher = more signal.

Each structure is given as a SMILES string. The source made the active and inactive calls.

Sequence of E3 ubiquitin-protein ligase XIAP (Homo sapiens) (P98170 whole entry, looked up): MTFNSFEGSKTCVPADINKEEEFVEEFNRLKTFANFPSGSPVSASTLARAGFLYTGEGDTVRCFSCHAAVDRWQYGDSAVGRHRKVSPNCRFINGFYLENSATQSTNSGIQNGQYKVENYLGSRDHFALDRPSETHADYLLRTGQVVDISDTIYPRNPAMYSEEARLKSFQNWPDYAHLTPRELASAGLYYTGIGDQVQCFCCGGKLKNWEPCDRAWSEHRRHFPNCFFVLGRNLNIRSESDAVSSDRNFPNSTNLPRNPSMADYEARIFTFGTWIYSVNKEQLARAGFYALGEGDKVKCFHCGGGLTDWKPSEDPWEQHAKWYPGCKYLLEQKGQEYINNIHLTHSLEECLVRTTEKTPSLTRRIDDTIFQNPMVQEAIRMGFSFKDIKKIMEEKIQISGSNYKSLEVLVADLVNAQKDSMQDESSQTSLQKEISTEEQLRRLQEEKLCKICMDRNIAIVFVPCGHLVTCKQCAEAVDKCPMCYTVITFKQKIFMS
Sequence of Dihydroorotate dehydrogenase (quinone), mitochondrial (Plasmodium falciparum (isolate 3D7)) (Q08210 whole entry, looked up): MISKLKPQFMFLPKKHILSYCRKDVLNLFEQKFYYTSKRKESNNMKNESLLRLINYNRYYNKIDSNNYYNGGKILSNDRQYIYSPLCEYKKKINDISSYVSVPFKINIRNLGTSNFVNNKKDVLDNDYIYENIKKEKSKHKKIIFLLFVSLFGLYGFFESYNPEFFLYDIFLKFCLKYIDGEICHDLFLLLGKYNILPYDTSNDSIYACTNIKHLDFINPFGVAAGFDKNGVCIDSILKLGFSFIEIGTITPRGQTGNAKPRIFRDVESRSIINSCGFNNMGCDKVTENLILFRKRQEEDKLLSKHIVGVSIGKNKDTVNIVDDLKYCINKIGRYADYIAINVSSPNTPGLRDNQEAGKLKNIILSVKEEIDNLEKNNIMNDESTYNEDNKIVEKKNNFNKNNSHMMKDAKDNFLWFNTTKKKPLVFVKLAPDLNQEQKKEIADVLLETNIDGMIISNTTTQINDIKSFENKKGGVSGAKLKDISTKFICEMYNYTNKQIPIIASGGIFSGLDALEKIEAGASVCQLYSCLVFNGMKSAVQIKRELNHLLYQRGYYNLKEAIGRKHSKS

On to `CO[C@@H]1COC(=O)CC=C[C@@H](C)[C@H](OC)COC(=O)CC=C[C@H]1C`, for which the z-score in assay [1] is 0.994; in assay [2], -1.43 (inactive); in assay [3] it was 0.176 (inactive); in assay [5], -0.658 (inactive); in assay [6] it was 0.642 (inactive); in assay [7], 0.505 (inactive). Besides, the z-score in assay [8] was found to be 0.854. In addition, the composite z-score in assay [4] is -0.136 (inactive); in assay [9], 0.0891.
Take `C[C@H]1COC(=O)[C@@H]2CCCN2C(=O)[C@@H](C)COC(=O)[C@@H]2CCCN2C1=O`: the z-score in assay [1] is 0.678; in assay [2], -0.978 (inactive); in assay [3], 0.93 (inactive); in assay [5] it was -0.691 (inactive); in [6], 0.825 (inactive); in [7], -0.0322 (inactive). The same molecule came in with a z-score in assay [8] of 0.73. Moreover, the composite z-score in assay [4] is -0.0223 (inactive); in [9], -0.294.
Consider `COc1cc2c(cc1OC)CN(C(=O)[C@@H]1[C@H]3C(=O)O[C@H](c4ccccc4)[C@H](c4ccccc4)N3[C@H](c3ccccc3OCCO)[C@@]13C(=O)Nc1ccccc13)CC2`, for which the z-score in [1] is 0.193; in [2], 1.34 (inactive); in [3] it was 0.255 (inactive); in [5], 3.1 (inactive); in assay [6] it was 0.392 (inactive); in [7], 0.952 (inactive). In assay [8], this molecule showed a z-score of 0.105. Besides, the composite z-score in assay [4] was -0.495 (inactive); in assay [9], -0.127.
On to `C=C(COC)/C(=C/C[C@@H](OC(=O)c1ccncc1)c1ccc(OCCO)cc1)c1cc(C(=O)OC)ccc1OC`, for which the z-score in assay [1] is 0.789; in assay [2] it was -2.19 (inactive); in assay [3] it was 1.36 (inactive); in [5] it was -2.6 (inactive); in [6] it was 2.65 (inactive); in assay [7] it was 1.79 (inactive). This molecule also had a z-score in [8] of 1.16. Besides, the composite z-score in assay [4] is -1.32 (inactive); in [9], -0.103.
Turning to `CSCC[C@@H]1NC(=O)CC=C[C@@H](C)COC(=O)[C@H](CCSC)NC(=O)CC=C[C@@H](C)COC1=O`, the z-score is 0.413 in assay [1]; -1.37 (inactive) in [2]; 0.94 (inactive) in assay [3]; -1.46 (inactive) in assay [5]; -0.251 (inactive) in [6]; -0.407 (inactive) in assay [7]. Moreover, in [8], the z-score stood at 0.613. Further, the composite z-score is 0.576 (inactive) in assay [4] and -0.243 in [9].
For `C=C[C@H](OC)[C@@H](OC(=O)Nc1ccc(SC)cc1)c1ccc(OC)c(O)c1`, the z-score in [1] was 1.06; in assay [2], -1.14 (inactive); in [3] it was 0.7 (inactive); in [5], -1.55 (inactive); in [6], 1.51 (inactive); in [7] it was 1.93 (inactive). The molecule also gave a z-score in [8] of 0.933. For the same molecule, the composite z-score in [4] was -0.768 (inactive); in [9], -0.0773.
Regarding `CCCCCCc1nc(C2CC2)c(C)c2c1[Si](C(C)C)(C(C)C)OC2`, the z-score was 0.252 in [1]; -0.875 (inactive) in assay [2]; 1.47 (inactive) in [3]; -2.89 (inactive) in assay [5]; 1.6 (inactive) in [6]; 0.878 (inactive) in [7]. This molecule also returned a z-score in assay [8] of 0.232. The composite z-score in assay [4] was -3.54 (inactive); in [9], 0.109.
Consider `C=CC[C@@]1(C(=O)N2CCOCC2)N=C(c2ccc(OCCCO)cc2)O[C@@H]1c1ccccc1`, for which the z-score in assay [1] is 0.781; in assay [2], -1.69 (inactive); in assay [3] it was 1.1 (inactive); in assay [5], 1.45 (inactive); in assay [6], 0.788 (inactive); in [7] it was -0.0676 (inactive). The z-score in [8] is 1.02. The composite z-score in assay [4] is 0.702 (inactive); in [9], -0.167.
In the case of `C[C@@H]1CC[C@H]2C(=O)N3[C@@H](CC[C@@H](C)[C@@H]3c3cccc(N4CCOCC4)c3)C(=O)N2[C@H]1c1cccc(N2CCOCC2)c1`, the z-score in assay [1] was 0.728; in [2], -0.0109 (inactive); in assay [3] it was 1.04 (inactive); in assay [5], 1.35 (inactive); in [6] it was 0.203 (inactive); in assay [7], 0.202 (inactive). For the same molecule, the z-score in assay [8] is 1.39. Also, the composite z-score in assay [4] was 0.148 (inactive); in assay [9], -0.165.
As to `CO[C@H]1COC(=O)[C@@H](Cc2ccccc2)NC(=O)[C@@H](C)COC(=O)CC=C[C@@H]1C`, the z-score in assay [1] was 0.344; in assay [2], -1.14 (inactive); in assay [3], 1.1 (inactive); in [5], -0.213 (inactive); in assay [6], 1.24 (inactive); in [7], 0.639 (inactive). Besides, the z-score in [8] turned out to be 0.763. In addition, the figures for the composite z-score in assay [4] and in assay [9] were 0.0602 (inactive) and 0.785, respectively.
Take `C=CCN(C(=O)C1N(c2ccc(CCO)cc2)C(=O)C2C(C(=O)O)C3C=CC21O3)C(C)(C)C` (stereo unspecified): the z-score in assay [1] was 0.43; in [2] it was -1.39 (inactive); in assay [3], 1.06 (inactive); in [5], -1.41 (inactive); in [6], 1.44 (inactive); in assay [7], 0.94 (inactive). For the same molecule, the z-score in [8] was 0.327. Further, the composite z-score in assay [4] is -0.363 (inactive); in assay [9], -0.253.
For `CO[C@H]1COC(=O)[C@H](C)NC(=O)CC=C[C@@H](C)[C@H](NS(=O)(=O)c2ccc(C)cc2)COC(=O)[C@@H](OCc2ccccc2)C=C[C@@H]1C`, the z-score in assay [1] was 0.618; in assay [2] it was 0.156 (inactive); in assay [3], 1.03 (inactive); in assay [5] it was 1.25 (inactive); in assay [6], 0.292 (inactive); in [7], 0.104 (inactive). The same molecule yielded a z-score in assay [8] of 0.775. The composite z-score in assay [4] is 0.604 (inactive); in [9], -0.0123.
Turning to `CC(C)(C)OC(=O)CC[C@@]1(C(=O)NCc2ccccc2)N=C(c2ccc(OCCCO)cc2)O[C@@H]1c1ccccc1`, the z-score was -0.956 in [1]; -0.454 (inactive) in assay [2]; -1.49 (inactive) in assay [3]; -0.801 (inactive) in assay [5]; 2.23 (inactive) in [6]; 1.5 (inactive) in assay [7]. The molecule further showed a z-score in assay [8] of -1.76. Further, the composite z-score in assay [4] is -0.362 (inactive); in assay [9], 0.174.
Turning to `CCN1C(C)=C(C(=O)OC)[C@@H](c2ccccc2)N2C(=O)[C@@]3(C(=O)OC)O[C@@]12[C@@H]1C(=O)N(c2ccccc2)C(=O)[C@@H]13`, the z-score is 0.392 in [1]; -1.07 (inactive) in [2]; 0.839 (inactive) in assay [3]; -0.85 (inactive) in assay [5]; -0.631 (inactive) in assay [6]; -0.21 (inactive) in assay [7]. The same molecule registered a z-score in assay [8] of 1.21. Also, the composite z-score in [4] is 0.295 (inactive); in [9] it was -0.18.
